The campaign covered roughly 5,500 compounds. About 2,000 (36%) were called active. Inconclusive results (about 18%) are left out. No stated cut-off is given here; in the data, active means normalized growth mostly below about 0.91 (no sharp cut-off); inconclusive means no clear call, values can overlap the other calls; inactive means mostly above about 0.92. The list shows a part of the results.
Assay: chemical genetic growth profiling, strain panel (AID 1159580);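 further: tested at 20 µM; growth read once vehicle control cultures reached saturation at 30 °C; 1 = growth at the plate median or of vehicle wells; lower values mean less growth of the strain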
Conditions: growth OD
[1] = S. cerevisiae deletion strains, locus YAL013W, strain DEP1, active compounds read low
[2] = S. cerevisiae deletion strains, locus YBR229C, strain ROT2, active compounds read low
[3] = S. cerevisiae deletion strains, locus YDL101C, strain DUN1, active compounds read low
[4] = S. cerevisiae deletion strains, locus YEL061C, strain CIN8, active compounds read low
[5] = S. cerevisiae deletion strains, locus YGR078C, strain PAC10, active compounds read low
[6] = S. cerevisiae deletion strains, locus YHR030C, strain SLT2, active compounds read low
[7] = S. cerevisiae deletion strains, locus YJR043C, strain POL32, active compounds read low
[8] = S. cerevisiae deletion strains, locus YJR075W, strain HOC1, active compounds read low
[9] = S. cerevisiae deletion strains, locus YLR039C, strain RIC1, active compounds read low
[10] = S. cerevisiae deletion strains, locus YLR262C, strain YPT6, active compounds read low
[11] = S. cerevisiae deletion strains, locus YMR263W, strain SAP30, active compounds read low
[12] = S. cerevisiae deletion strains, locus YMR307W, strain GAS1, active compounds read low
[13] = S. cerevisiae deletion strains, locus YPL055C, strain LGE1, active compounds read low

Measured: normalized growth

COc1cc2c(cc1OC)C(=O)c1ccc(OC)c(OC)c1OCC(=O)C2
inactive: [1] 1.01 | S. cerevisiae deletion strains, locus YBR021W, strain FUR4, active compounds read low 1.08 | [2] 1.01 | S. cerevisiae deletion strains, locus YCL029C, strain bik1, active compounds read low 1.01 | S. cerevisiae deletion strains, locus YDL035C, strain GPR1, active compounds read low 1.05 | S. cerevisiae deletion strains, locus YDL074C, strain BRE1, active compounds read low 1.05 | [3] 0.993 | S. cerevisiae deletion strains, locus YDL185W, strain tfp1, active compounds read low 0.982 | S. cerevisiae deletion strains, locus YDL192W, strain arf1, active compounds read low 1.04 | S. cerevisiae deletion strains, locus YDR101C, strain arx1, active compounds read low 1.06 | S. cerevisiae deletion strains, locus YDR162C, strain NBP2, active compounds read low 1.04 | S. cerevisiae deletion strains, locus YDR318W, strain mcm21, active compounds read low 1.01 | S. cerevisiae deletion strains, locus YDR388W, active compounds read low 1.01 | S. cerevisiae deletion strains, locus YDR502C, strain sam2, active compounds read low 0.991 | [4] 1.01 | S. cerevisiae deletion strains, locus YER110C, active compounds read low 1.01 | S. cerevisiae deletion strains, locus YER155C, strain BEM2, active compounds read low 0.992 | S. cerevisiae deletion strains, locus YER167W, strain BCK2, active compounds read low 0.995 | S. cerevisiae deletion strains, locus YGL078C, strain dbp3, active compounds read low 0.963 | S. cerevisiae deletion strains, locus YGL086W, strain mad1, active compounds read low 1.02 | S. cerevisiae deletion strains, locus YGL248W, strain PDE1, active compounds read low 0.994 | [5] 1.02 | S. cerevisiae deletion strains, locus YGR135W, strain pre9, active compounds read low 0.968 | S. cerevisiae deletion strains, locus YGR252W, strain gcn5, active compounds read low 1.05 | [6] 1 | S. cerevisiae deletion strains, locus YHR079C, strain IRE1 (second series), active compounds read low 1 | S. cerevisiae deletion strains, locus YHR094C, strain hxt1, active compounds read low 0.991 | S. cerevisiae deletion strains, locus YHR129C, strain ARP1, active compounds read low 1 | S. cerevisiae deletion strains, locus YHR200W, strain rpn10, active compounds read low 1.02 | S. cerevisiae deletion strains, locus YIL066C, strain RNR3, active compounds read low 1.01 | S. cerevisiae deletion strains, locus YIL073C, strain SPO22, active compounds read low 0.954 | S. cerevisiae deletion strains, locus YIL125W, strain kgd1, active compounds read low 1.01 | S. cerevisiae deletion strains, locus YIR030C, strain dcg1, active compounds read low 1 | S. cerevisiae deletion strains, locus YJL095W, strain BCK1, active compounds read low 1.01 | S. cerevisiae deletion strains, locus YJL134W, strain LCB3, active compounds read low 1.01 | S. cerevisiae deletion strains, locus YJL168C, strain set2, active compounds read low 1 | S. cerevisiae deletion strains, locus YJL187C, strain SWE1 (second series), active compounds read low 1.01 | [7] 1.09 | [8] 0.997 | S. cerevisiae deletion strains, locus YKL009W, strain mrt4, active compounds read low 1.01 | S. cerevisiae deletion strains, locus YKL068W, active compounds read low 0.988 | S. cerevisiae deletion strains, locus YKL085W, strain MDH1 (second series), active compounds read low 0.962 | S. cerevisiae deletion strains, locus YKL085W, strain MDH1, active compounds read low 0.962 | S. cerevisiae deletion strains, locus YKR001C, strain vps1, active compounds read low 1 | [9] 1.03 | S. cerevisiae deletion strains, locus YLR058C, strain SHM2, active compounds read low 1.01 | S. cerevisiae deletion strains, locus YLR102C, strain apc9, active compounds read low 1.01 | [10] 1 | S. cerevisiae deletion strains, locus YLR268W, strain sec22, active compounds read low 1 | S. cerevisiae deletion strains, locus YLR330W, strain CHS5, active compounds read low 1 | S. cerevisiae deletion strains, locus YLR342W, strain FKS1 (second series), active compounds read low 1.13 | S. cerevisiae deletion strains, locus YLR371W, strain rom2, active compounds read low 0.984 | S. cerevisiae deletion strains, locus YLR418C, strain cdc73, active compounds read low 1.01 | S. cerevisiae deletion strains, locus YML016C, strain PPZ1, active compounds read low 1.01 | S. cerevisiae deletion strains, locus YML032C, strain rad52, active compounds read low 1.03 | S. cerevisiae deletion strains, locus YML124C, strain tub3, active compounds read low 0.983 | S. cerevisiae deletion strains, locus YMR078C, strain ctf18, active compounds read low 1 | S. cerevisiae deletion strains, locus YMR223W, strain ubp8, active compounds read low 1.01 | [11] 0.993 | [12] 1.2 | S. cerevisiae deletion strains, locus YNL067W, strain RPL9B, active compounds read low 0.976 | S. cerevisiae deletion strains, locus YNL233W, strain BNI4, active compounds read low 1.01 | S. cerevisiae deletion strains, locus YNL250W, strain rad50, active compounds read low 0.936 | S. cerevisiae deletion strains, locus YNL271C, strain bni1, active compounds read low 0.976 | S. cerevisiae deletion strains, locus YNL298W, strain CLA4, active compounds read low 1 | S. cerevisiae deletion strains, locus YNL307C, strain MCK1, active compounds read low 0.988 | S. cerevisiae deletion strains, locus YNR052C, strain pop2, active compounds read low 0.996 | S. cerevisiae deletion strains, locus YOL006C, strain TOP1, active compounds read low 1.27 | S. cerevisiae deletion strains, locus YOL012C, strain htz1 0.675 | S. cerevisiae deletion strains, locus YOL147C, strain pex11, active compounds read low 1.01 | S. cerevisiae deletion strains, locus YOR061W, strain CKA2, active compounds read low 1.02 | S. cerevisiae deletion strains, locus YOR069W, strain VPS5, active compounds read low 1 | S. cerevisiae deletion strains, locus YOR136W, strain idh2, active compounds read low 1 | S. cerevisiae deletion strains, locus YOR144C, strain elg1, active compounds read low 1 | S. cerevisiae deletion strains, locus YOR184W, strain ser1, active compounds read low 1.07 | S. cerevisiae deletion strains, locus YOR316C, strain cot1, active compounds read low 0.99 | [13] 1.09 | S. cerevisiae deletion strains, locus YPR119W, strain clb2, active compounds read low 0.977 | S. cerevisiae deletion strains, locus YPR141C, strain kar3, active compounds read low 0.972 | S. cerevisiae deletion strains, locus YPR163C, strain tif3, active compounds read low 0.999 | S. cerevisiae deletion strains, locus YPR167C, strain met16, active compounds read low 0.99 | S. cerevisiae deletion strains, strain wtn01, active compounds read low 1.04 | S. cerevisiae strains, strain wild type, active compounds read low 1.04

COc1ccc(/C=C2\CC/C(=C\c3ccc(OC)c(OC)c3)C2=O)cc1OC
inactive: [1] 0.988 | [2] 0.998 | S. cerevisiae deletion strains, locus YCL061C, strain MRC1, active compounds read low 0.996 | [3] 0.974 | S. cerevisiae deletion strains, locus YDL134C, strain PPH21, active compounds read low 1.02 | S. cerevisiae deletion strains, locus YDR150W, strain NUM1, active compounds read low 0.904 | [4] 0.986 | [5] 0.978 | S. cerevisiae deletion strains, locus YGR229C, strain SMI1, active compounds read low 1 | [6] 0.902 | S. cerevisiae deletion strains, locus YHR087W, strain rtc3, active compounds read low 0.977 | S. cerevisiae deletion strains, locus YJL187C, strain SWE1, active compounds read low 1.01 | [7] 0.966 | [8] 1.03 | [9] 0.936 | S. cerevisiae deletion strains, locus YLR058C, strain SHM2 (second series), active compounds read low 1.01 | S. cerevisiae deletion strains, locus YLR085C, strain ARP6, active compounds read low 0.989 | [10] 0.964 | S. cerevisiae deletion strains, locus YML094W, strain GIM5, active compounds read low 1.03 | S. cerevisiae deletion strains, locus YMR219W, strain ESC1, active compounds read low 0.995 | [11] 0.973 | [12] 0.817 | S. cerevisiae deletion strains, locus YNL128W, strain TEP1, active compounds read low 0.997 | S. cerevisiae deletion strains, locus YNL153C, strain GIM3, active compounds read low 0.989 | S. cerevisiae deletion strains, locus YNL298W, strain CLA4 (second series), active compounds read low 0.987 | S. cerevisiae deletion strains, locus YNL322C, strain KRE1, active compounds read low 0.999 | S. cerevisiae deletion strains, locus YNR030W, strain Alg12, active compounds read low 0.974 | [13] 0.907 | S. cerevisiae deletion strains, locus YPL241C, strain CIN2, active compounds read low 0.974 | S. cerevisiae deletion strains, locus YPR135W, strain CTF4, active compounds read low 0.919
